Assay [1] in a line: NCI Yeast Anticancer Drug Screen. Data for the rad50 strain (AID 155).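 Note: 0% = growth of vehicle-only cultures of the same strain.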 As to conditions: S. cerevisiae rad50 strain growth inhibition; at 50.0 µM; active compounds read high. The procedure, abridged:
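Relative growth inhibition (compound vs vehicle) was measured in yeast with a defined repair-gene alteration.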

Assay [2] is described as follows: NCI Yeast Anticancer Drug Screen. Data for the mec2-1 strain (AID 157). The conditions noted are these: S. cerevisiae mec2-1 strain, at 50.0 µM, active compounds read high. The procedure, abridged:
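Using mec2-1 yeast: add compound, measure growth, express inhibition versus vehicle-treated cultures.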

Assay [3] can be described thus: NCI Yeast Anticancer Drug Screen. Data for the sgs1 mgt1 strain (AID 161).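 Note: 0% = growth of cultures given vehicle only.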 The conditions noted are these: S. cerevisiae sgs1 mgt1 strain, at 50.0 µM, active compounds read high. The procedure, abridged:
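Compounds are added to genetically altered yeast, and growth is compared with cultures given vehicle alone to give percent inhibition.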

The nature of assay [4]: NCI Yeast Anticancer Drug Screen. Data for the cln2 rad14 strain (AID 165).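 Note: 0% = growth equal to vehicle treated cultures.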 The conditions noted are these: S. cerevisiae cln2 rad14 strain, at 50.0 µM, active compounds read high. The procedure, abridged:
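Yeast strain cln2 rad14, bearing defects in cell cycle control and DNA repair, serves as the test system; values reflect growth inhibition compared with vehicle.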

Assay [5] can be described thus: NCI Yeast Anticancer Drug Screen. Data for the bub3 strain (AID 167). As to conditions: S. cerevisiae bub3 mutant strain, at 50.0 µM, active compounds read high. A digest of the protocol: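 Screening used yeast with an engineered genetic alteration affecting cell cycle control. Compound-exposed cultures were compared with vehicle cultures, and reduced growth was taken as inhibition.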

A short description of assay [6]: NCI Yeast Anticancer Drug Screen. Data for the mlh1 rad18 strain (AID 175). As to conditions: S. cerevisiae mlh1 rad18 strain growth inhibition; at 50.0 µM; active compounds read high. A digest of the protocol: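 Steps: expose repair-defective yeast to compound; measure growth; express inhibition against vehicle-treated controls.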

The panel holds about 79,000 compounds, 15% with a hit somewhere; the sample as a whole holds those more often. Unmarked numbers belong to inactive results. Calls of active or inactive are those of the source. Cut-off read from the data, not from the text of the source: active = growth inhibition above about 70%; inactive = the rest.

Consider `CCCCCCCCCCCCOc1ccc(Sc2ccc(OCCCCCCCCCCCC)cc2C)c(C)c1`, for which the growth inhibition in assay [1] was -16.2%; in assay [2], -8.05%; in assay [3], -0.95%; in assay [4], -26.2%; in assay [5], 6.35%; in assay [6] it was -11.2%.

On to `O=C(Oc1ccc(Cl)cc1)c1ccccc1`, for which the growth inhibition is 25.3% in assay [1]; -2.1% in assay [2]; -1.65% in assay [3]; 2.25% in assay [4]; -7.75% in assay [5]; -25.6% in assay [6].

As to `COC(=O)C(C#N)(CCC(=O)c1ccccc1)CCC(=O)c1ccccc1`, the growth inhibition is 13.3% in assay [1]; 17.3% in assay [2]; 10.2% in assay [3]; -8.65% in assay [4]; 17.8% in assay [5]; 9.8% in assay [6].

Take `CC1C(=O)CCC2C1(C)CCC1C2(C)CCC2(C)C3CC(C)(C)CCC3(C)CCC12C` (stereo not drawn): the growth inhibition in assay [1] was 18.4%; in assay [2] it was -9.05%; in assay [3], 17.4%; in assay [4], 9.2%; in assay [5] it was 22.9%; in assay [6], 16.8%.

For the molecule `COc1ccc(OC)c(CCCC(=O)O)c1`, the growth inhibition is 9.6% in assay [1]; 7.65% in assay [2]; 2.7% in assay [3]; 4.35% in assay [4]; 2.05% in assay [5]; -8.7% in assay [6].

`O=S(=O)(Nc1nccs1)c1ccc(Cl)cc1`: the growth inhibition in assay [1] is 25.1%; in assay [2], 46%; in assay [3], 74.2% (active); in assay [4], 20.4%; in assay [5], 33%; in assay [6], 68.2%.

`CN(N)c1nc2c(N)ncnc2n1C1OC(CO)C(O)C1O` (stereo not drawn): the growth inhibition in assay [1] is 25.9%; in assay [2] it was 24.1%; in assay [3] it was 30.6%; in assay [4], 13.8%; in assay [5] it was 30%; in assay [6], 48.3%.

For the molecule `CCC1(O)c2ccccc2CCC1C` (stereo not drawn), the growth inhibition was 12.8% in assay [1]; -15.8% in assay [2]; -15.3% in assay [3]; -29.9% in assay [4]; -33.1% in assay [5]; -19.9% in assay [6].

`CC(=O)OCC1OC(n2cnc3c(N)ncnc32)CC1OC(C)=O` (stereo not drawn): the growth inhibition was -1.7% in assay [1]; -1.75% in assay [2]; -1.25% in assay [3]; -47.5% in assay [4]; 15.5% in assay [5]; -18.6% in assay [6].

As for `C1CN(SSN2CCSCC2)CCS1`, the growth inhibition in assay [1] is -2.1%; in assay [2], -18.5%; in assay [3], 6.5%; in assay [4] it was -100%; in assay [5], 7.15%; in assay [6] it was -14.5%.

For the molecule `N=N/C(=C\c1c(O)[nH]c2ccccc12)c1ccccc1`, the growth inhibition in assay [1] is -7.35%; in assay [2], 13.6%; in assay [3] it was 34.2%; in assay [4] it was -35.2%; in assay [5], 57.3%; in assay [6] it was -8.75%.

With `COc1ccc2c(c1)CC1=C2CCC2(C)C(=O)CC=C12` (stereo not drawn), the growth inhibition is 11.7% in assay [1]; -8.35% in assay [2]; -7.65% in assay [3]; 11.8% in assay [4]; 4.5% in assay [5]; 4.85% in assay [6].

Consider `COC(=O)N1CCc2c(nc(N(C)CCO)[nH]c2=O)C1`, for which the growth inhibition was -0.55% in assay [1]; -20.5% in assay [2]; -47.2% in assay [3]; -3.8% in assay [4]; -30.1% in assay [5]; -30.6% in assay [6].

As to `Cc1nc(N)c2nc(SC(C)C)c(N)nc2n1`, the growth inhibition in assay [1] was 2.85%; in assay [2] it was -6.55%; in assay [3], 0.45%; in assay [4], -31.2%; in assay [5] it was -20.9%; in assay [6], 17.2%.

In the case of `O=C/C=C/C=C/C=C/c1ccccc1`, the growth inhibition in assay [1] is 32.6%; in assay [2], -6.15%; in assay [3], 14.4%; in assay [4], 13.7%; in assay [5] it was -5.25%; in assay [6], 27.6%.

As to `CC(=O)c1cccc(C(=O)O)c1`, the growth inhibition in assay [1] was -17.4%; in assay [2] it was 1.95%; in assay [3], -11.7%; in assay [4] it was -29.7%; in assay [5], -2.35%; in assay [6], -4.3%.

Consider `CC(=O)NCCN1CCN(C(C)=O)CC1`, for which the growth inhibition in assay [1] was 10.1%; in assay [2], 10.7%; in assay [3] it was -8.7%; in assay [4], -37%; in assay [5], -13.8%; in assay [6], -15.2%.

In the case of `N#CCCC1(CCC#N)CCc2ccccc2C1=O`, the growth inhibition in assay [1] is 26.6%; in assay [2], 1.2%; in assay [3] it was 24.6%; in assay [4], 25.9%; in assay [5], 8.1%; in assay [6], 40%.

The values above are taken from PubChem BioAssay (NCI).
